Source: PubChem BioAssay (NCATS)
“And” between values parts separate entries of the source, which are not always exact repeats. Equal values may be shown once. Records with an inconclusive call do not appear. The source made the active and inactive calls. Calls come from the whole dose curve; as a rule, active = well fitted curve in the direction sought with a large enough effect; inconclusive = small, poorly fitted or top-dose-only effect, or another doubt; inactive = no such curve, though single readings can be large; an effect the other way counts as inactive or inconclusive.

How the values were obtained:
[1] = Quantitative highthroughput screen to assess conditional lethalithy of NOMO1 cells grown in RPMI1640 with untreated serum (RPMI+s) (AID 1963876); conditions: NOMO1 AML cells in RPMI+serum, CellTiter-Glo viability, 48 h; series mostly up to 45.8 µM; note: nearly all actives have a fitted effect of over 35% in size; note: potency is the fitted concentration of half-maximal effect;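 for viability: 100% = DMSO wells and 0% = empty wells without cells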
In short: (§1)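 Each medium arm—HPLM with 10% dialyzed FBS, or RPMI1640 with 5 mM glucose and 10% untreated or dialyzed FBS—was screened against an 11-point, 3-fold compound titration for 48 h at 37 °C, with CellTiter-Glo luminescence as endpoint.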

[2] = Quantitative highthroughput screen to assess conditional lethalithy of NOMO1 cells grown in RPMI1640 with dialyzed fetal bovine serum (RPMI+ds) (AID 1963877); conditions: NOMO1 in RPMI+dialyzed FBS viability, ATP luminescence, 48 h; series mostly up to 45.8 µM; note: nearly all actives have a fitted effect of over 30% in size; note: potency is the fitted concentration of half-maximal effect;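 for viability: 100% = DMSO control wells and 0% = empty wells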
In short: as §1

[3] = Quantitative highthroughput screen to assess conditional lethalithy of NOMO1 cells grown in Human Plasma-Like Medium with dialyzed fetal bovine serum (HPLM+ds) (AID 1963878); conditions: NOMO1 AML cells in HPLM+ds, CellTiter-Glo viability, 48 h; series mostly up to 45.8 µM; note: nearly all actives have a fitted effect of over 35% in size; note: potency is the fitted concentration of half-maximal effect;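 for viability: 100% = DMSO wells and 0% = empty wells on each plate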
In short: as §1

[4] = Quantitative highthroughput screen to assess conditional lethalithy of P12 Ichikawa cells grown in RPMI1640 with dialyzed fetal bovine serum (RPMI+ds) (AID 1963880); conditions: ATP luminescence, 48 h; Potency: P12-Ichikawa viability; series mostly up to 45.8 µM; note: nearly all actives have a fitted effect of over 35% in size; note: potency is the fitted concentration of half-maximal effect;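 for viability: 100% = DMSO wells and 0% = empty wells on each plate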
In short: as §1

[5] = Quantitative highthroughput screen to assess conditional lethalithy of P12 Ichikawa cells grown in RPMI1640 with untreated serum (RPMI+s) (AID 1963881); conditions: ATP luminescence, 48 h; Potency: viability; series mostly up to 45.8 µM; note: nearly all actives have a fitted effect of over 35% in size; note: potency is the fitted concentration of half-maximal effect;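 for viability: 100% = DMSO wells and 0% = empty wells without cells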
In short: as §1

[6] = Quantitative highthroughput screen to assess conditional lethalithy of SEM cells grown in Human Plasma-Like Medium with dialyzed fetal bovine serum (HPLM+ds) (AID 1963882); conditions: SEM B-ALL cells in HPLM+ds, CellTiter-Glo viability, 48 h; series mostly up to 45.8 µM; note: nearly all actives have a fitted effect of over 35% in size; note: potency is the fitted concentration of half-maximal effect
In short: as §1

[7] = Quantitative highthroughput screen to assess conditional lethalithy of SEM cells grown in RPMI1640 with unreated serum (RPMI+s) (AID 1963883); conditions: SEM B-ALL cells, CellTiter-Glo viability, 48 h; series mostly up to 45.8 µM; note: nearly all actives have a fitted effect of over 35% in size; note: potency is the fitted concentration of half-maximal effect;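 for viability: 100% = DMSO wells and 0% = empty wells without cells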
In short: as §1

[8] = Quantitative highthroughput screen to assess conditional lethalithy of SEM cells grown in RPMI1640 with dialyzed fetal bovine serum (RPMI+ds) (AID 1963884); conditions: SEM B-ALL cells, RPMI+dialyzed FBS, CellTiter-Glo viability, 48 h; series mostly up to 45.8 µM; note: nearly all actives have a fitted effect of over 35% in size; note: potency is the fitted concentration of half-maximal effect;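 for viability: 100% = DMSO control wells and 0% = empty wells without cells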
In short: as §1

[9] = Cellular viability qHTS for adrenocortical cancer (ACC) cell line SW-13 (AID 1963989); conditions: SW-13 ACC cells viability, CellTiter-Glo, 48 h; activity (max response): hits give low values;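 note: cells grown in serum-free medium with ITS supplement; % is set by controls: 0 for no effect and ±100 for the full control effect; nearly all actives have a fitted effect of over 65% in size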
In short: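 48 h treatment, SW-13 in ITS/DMEM serum-free; doses up to 46 uM; readout CellTiter-Glo luminescence; curve fit four-parameter logistic.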

[10] = Cellular viability qHTS for adrenocortical cancer (ACC) cell line NCI-H295R (AID 1963990); conditions: CellTiter-Glo ATP luminescence, 48 h; series mostly up to 46.1 µM;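 note: 0% = DMSO only wells and -100% = full killing with cytotoxic reference compound; nearly all actives have a fitted effect of over 60% in size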
In short: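 Compound titrations (up to 46 uM final) are applied to NCI-H295R cultures for 48 h at 37C. Viable cell number is estimated by CellTiter-Glo signal, normalised to DMSO and doxorubicin controls.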

[11] = Quantitative highthroughput screen to assess conditional lethalithy of P12 Ichikawa cells grown in Human Plasma-Like Medium with dialyzed fetal bovine serum (HPLM+ds) (AID 1963879); conditions: ATP luminescence, 48 h; Potency: viability; series mostly up to 45.8 µM; note: nearly all actives have a fitted effect of over 35% in size
In short: as §1

CCc1ccc(CCOc2ccc(CC3SC(=O)NC3=O)cc2)nc1 (stereo not drawn)
inactive: Potency [1] | Potency [2] | Potency [3] | Potency [4] | Potency [5] | Potency [6] | Potency [7] | Potency [8] | activity (max response) [9] 0.771% and -12.6% | Potency [10]

O=C(C=Cc1cccc(S(=O)(=O)Nc2ccccc2)c1)NO
active: Potency [1] 17.1 µM | Potency [2] 12.1 µM | Potency [3] 13.6 µM | Potency [4] 6.05 µM | Potency [5] 4.29 µM | Potency [6] 0.679 µM | Potency [7] 0.605 µM | Potency [8] 0.762 µM

CCCCOCCOc1nc(-c2ccc(C(=O)O)c(F)c2)sc1C
inactive: Potency [1] | Potency [2] | Potency [3] | Potency [11] | Potency [6] | Potency [7] | Potency [8] | activity (max response) [9] -9.17% | Potency [10]

OC[C@H]1O[C@@H](n2cnc3c2NC=NC[C@@H]3O)C[C@H]1O
inactive: Potency [1] | Potency [2] | Potency [3] | Potency [4] | Potency [5] | Potency [6] | Potency [7] | Potency [8]

CC[C@H]1CN2CCc3cc(OC)c(OC)cc3[C@H]2C[C@@H]1C[C@@H]1NCCc2cc(OC)c(OC)cc21
active: Potency [1] 0.469 µM | Potency [2] 0.469 µM | Potency [3] 0.526 µM | Potency [4] 0.418 µM | Potency [5] 0.235 µM | Potency [6] 0.166 µM | Potency [7] 0.235 µM

Cc1ccc(Nc2cc(-c3cccc(N4C(=O)c5ccccc5C4=O)c3)ncn2)cc1NS(C)(=O)=O
inactive: Potency [1] | Potency [2] | Potency [3] | Potency [4] | Potency [5] | Potency [7]

O=C(O)C=Cc1ccc(Cn2ccnc2)cc1
inactive: Potency [1] | Potency [2] | Potency [3] | Potency [11] | Potency [7]

Cc1ccc2c(c1)C(=O)[C@]1(O)CCN(c3ccccc3)C1=N2
inactive: Potency [1] | Potency [2] | Potency [3] | Potency [4] | Potency [5] | Potency [6] | Potency [7] | Potency [10]

Cc1coc2c1C(=O)C(=O)c1c-2ccc2c(C)cccc12
inactive: Potency [1] | Potency [2] | Potency [3] | Potency [4] | Potency [5] | Potency [6] | Potency [8]

COc1cc([C@H]2Oc3cc([C@H]4Oc5cc(O)cc(O)c5C(=O)[C@H]4O)ccc3O[C@H]2CO)ccc1O
inactive: Potency [1] | Potency [2] | Potency [3] | Potency [4] | Potency [5] | Potency [7]

CC(Cc1ccc(O)c(O)c1)(NN)C(=O)O (stereo not drawn)
inactive: Potency [1] | Potency [2] | Potency [3] | Potency [11] | Potency [6] | activity (max response) [9] 0.463% | Potency [10]

CN1C(=O)C[C@H](C(=O)N[C@@H](Cc2cnc[nH]2)C(=O)N2CCC[C@@H]2C(N)=O)NC1=O
inactive: Potency [1] | Potency [2] | Potency [3] | Potency [4] | Potency [5] | Potency [10]

O=C1c2c(O)cccc2[C@@H]([C@@H]2O[C@H](CO)[C@@H](O)[C@H](O)[C@H]2O)c2cc(CO)cc(O)c21
inactive: Potency [1] | Potency [2] | Potency [3] | Potency [4] | Potency [5] | Potency [6] | Potency [7] | Potency [8]

CC(=O)OCC(=O)[C@@]1(O)CC[C@H]2[C@@H]3CCC4=CC(=O)CC[C@]4(C)[C@@H]3C(=O)C[C@@]21C
inactive: Potency [1] | Potency [2] | Potency [3] | Potency [4] | Potency [5] | Potency [6] | Potency [7]

CC[C@H]1OC(=O)[C@H](C)C(=O)[C@H](C)[C@@H](O[C@H]2O[C@H](C)C[C@H](N(C)C)[C@@H]2O)[C@](C)(OC)C[C@@H](C)C(=O)[C@H](C)[C@H]2N(CCCCn3cnc(-c4cccnc4)c3)C(=O)O[C@]12C
inactive: Potency [1] | Potency [2] | Potency [3] | Potency [4] | Potency [5] | Potency [6] | Potency [7] | Potency [8]

CC(=O)[C@]1(O)Cc2c(O)c3c(c(O)c2[C@@H](O[C@H]2C[C@H](N)[C@@H](O)[C@H](C)O2)C1)C(=O)c1ccccc1C3=O
active: Potency [1] 2.96 µM | Potency [2] 3.72 µM | Potency [3] 2.96 µM | Potency [4] 1.48 µM | Potency [5] 1.48 µM | Potency [6] 1.05 µM | Potency [7] 0.833 µM | Potency [8] 1.05 µM
